Data published in ChEMBL document CHEMBL1961873, “Compounds: GSK PKIS; Assays: Nanosyn kinase panel” (2012).

These compounds were tested against Aurora kinase B (Homo sapiens) (UniProt Q96GD4). Details: at 1 µM.
Chain of Aurora kinase B (Homo sapiens) (Q96GD4 whole entry): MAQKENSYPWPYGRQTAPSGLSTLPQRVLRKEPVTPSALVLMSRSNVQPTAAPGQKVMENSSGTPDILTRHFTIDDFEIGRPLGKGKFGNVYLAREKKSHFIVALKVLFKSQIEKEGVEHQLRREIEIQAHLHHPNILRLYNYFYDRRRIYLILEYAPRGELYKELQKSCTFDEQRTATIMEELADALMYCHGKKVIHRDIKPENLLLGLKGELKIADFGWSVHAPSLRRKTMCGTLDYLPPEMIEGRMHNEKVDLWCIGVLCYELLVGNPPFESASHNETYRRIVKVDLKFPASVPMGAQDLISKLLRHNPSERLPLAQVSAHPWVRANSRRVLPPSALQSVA

In order of rising inhibition:
1. CCn1c(-c2nonc2N)nc2c(C#CC(C)(C)O)ncc(OC3CCNCC3)c21  1.85%
2. c1ccc(-c2nc3n(c2-c2ccc4c(c2)OCO4)CCC3)nc1  2.28%
3. CCCN1CCC(c2ccc(Nc3nc(Nc4cc(F)ccc4C(N)=O)c4cc[nH]c4n3)c(OC)c2)CC1  3.04%
4. CS(=O)(=O)CCNCc1ccc(-c2ccc3ncnc(Nc4ccc(OCc5ccccc5)c(C(F)(F)F)c4)c3c2)o1  3.4%
5. CN1CCC(n2cnc(-c3ccc(F)cc3)c2-c2ccnc(Nc3ccccc3)n2)CC1  3.9%
6. CCN(CC)S(=O)(=O)c1ccc(OC)c(Nc2ncc(-c3ccccc3)o2)c1  4.64%
7. CNC(=O)c1cccc(C#Cc2cncnc2Nc2ccc(OCc3cccc(F)c3)c(Cl)c2)c1  4.77%
8. c1ccc(COc2ccc(Nc3ncnc4ccc(-c5ccco5)cc34)cc2)cc1  4.9%
9. Fc1ccc(-c2cc(-c3c[nH]nc3-c3ccccn3)ccn2)cc1  5.17%
10. NC(=O)c1sc(-n2cnc3ccc(C(F)(F)F)cc32)cc1OCc1ccccc1Br  5.43%
11. Nc1nc(-c2cccc(Cl)c2)c(-c2ccc3ncccc3n2)s1  5.58%
12. CN(C)CCOc1ccc(-c2nc(-c3ccncc3)c(-c3ccc4c(c3)CC/C4=N\O)[nH]2)cc1  6.16%
13. COc1ccc(CNC(=O)c2ccc(-c3cc(-c4nnc(C)o4)ccc3C)cc2)cc1  6.54%
14. Cc1cccc2c1NC(=O)/C2=N\Nc1ccc(S(N)(=O)=O)cc1  7.09%
15. CNC(=O)c1cncc(/C=C/c2ccccc2Cl)c1  7.3%
16. Cc1cccc(Nc2ncc(-c3ccccc3)o2)c1  7.88%
17. Nc1nc(-c2ccc(F)cc2)c(-c2ccc3ncccc3n2)s1  7.91%
18. CCCN(CCS(C)(=O)=O)Cc1ccc(-c2ccc3ncnc(Nc4ccc(OCc5cccc(F)c5)c(Cl)c4)c3c2)o1  8.39%
19. [O-][S+]1CCN(Cc2ccc(-c3ccc4ncnc(Nc5ccc(OCc6cccc(F)c6)c(Cl)c5)c4c3)o2)CC1  9.46%
20. CC1=C(C(=O)Nc2cc(Cl)c3[nH]ncc3c2)C(c2ccc(C(F)(F)F)cc2)CC(=O)N1 (stereo unspecified)  10%
21. N#Cc1c(NC(=O)CN2CCOCC2)sc2c1CCCC2  10.7%
22. COc1ccc(-c2cc3c(N)ncnc3o2)cc1  11.7%
23. FC(F)(F)c1cccc(-c2nn3ncccc3c2-c2ccnc(Nc3ccc4c(c3)OCCO4)n2)c1  12.4%
24. Nc1ncc(-c2cccc(S(N)(=O)=O)c2)c2scc(-c3ccc(F)c(Cl)c3)c12  14.7%
25. CCc1nn2ncccc2c1-c1ccnc(NC2CC2)n1  17.4%
26. Clc1ccc(-c2nn3ncccc3c2-c2ccnc(Nc3ccccc3)n2)cc1  20.2%
27. CC(C)(CO)CNC(=O)c1ccc2c(c1)/C(=N/Nc1ccc(S(N)(=O)=O)cc1)C(=O)N2  21%
28. NS(=O)(=O)c1ccc(Nc2ncc(-c3ccccc3)o2)cc1  24.7%
29. COc1ccc2c(-c3ccnc(Nc4cccc(OC(F)(F)F)c4)n3)cnn2n1  28.8%
30. Cc1ccc(O)cc1Nc1ccnc2cc(-c3ccccn3)ccc12  43.9%
31. COc1ccc(-c2oc3ncnc(N)c3c2-c2ccc(NC(=O)Nc3cc(C(F)(F)F)ccc3F)cc2)cc1  46.2%
32. COc1cccc(-c2c[nH]c3c(N/N=C/c4ccncc4)ncnc23)c1  55.4%
33. COc1ccc2[nH]c3c4[nH]c5ccc(OC)cc5c4c4c(c3c2c1)C(=O)NC4=O  66.9%

These compounds were tested against T1, Aurora kinase C (Homo sapiens) (UniProt Q9UQB9). Details: at 0.1 µM.
T1 sequence (whole entry): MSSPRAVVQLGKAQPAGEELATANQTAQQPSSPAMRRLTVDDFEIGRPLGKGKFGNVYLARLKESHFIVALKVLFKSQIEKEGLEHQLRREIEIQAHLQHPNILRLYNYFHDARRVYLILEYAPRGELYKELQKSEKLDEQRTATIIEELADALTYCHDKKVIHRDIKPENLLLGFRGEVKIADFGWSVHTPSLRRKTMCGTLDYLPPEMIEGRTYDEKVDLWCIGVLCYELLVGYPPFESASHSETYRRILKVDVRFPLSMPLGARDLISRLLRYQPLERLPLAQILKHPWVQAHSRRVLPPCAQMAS

In order of falling inhibition:
1. COc1cccc(-c2c[nH]c3c(N/N=C/c4ccncc4)ncnc23)c1  13.2%
2. COc1ccc2[nH]c3c4[nH]c5ccc(OC)cc5c4c4c(c3c2c1)C(=O)NC4=O  12.4%
3. Cc1ccc(O)cc1Nc1ccnc2cc(-c3ccccn3)ccc12  6.76%
4. NS(=O)(=O)c1ccc(Nc2ncc(-c3ccccc3)o2)cc1  6.57%
5. CNC(=O)c1cncc(/C=C/c2ccccc2Cl)c1  5.27%
6. Nc1ncc(-c2cccc(S(N)(=O)=O)c2)c2scc(-c3ccc(F)c(Cl)c3)c12  4.24%
7. COc1ccc(-c2oc3ncnc(N)c3c2-c2ccc(NC(=O)Nc3cc(C(F)(F)F)ccc3F)cc2)cc1  3.56%
8. CC(C)(CO)CNC(=O)c1ccc2c(c1)/C(=N/Nc1ccc(S(N)(=O)=O)cc1)C(=O)N2  3.09%
9. CCc1nn2ncccc2c1-c1ccnc(NC2CC2)n1  3.06%
10. COc1ccc(CNC(=O)c2ccc(-c3cc(-c4nnc(C)o4)ccc3C)cc2)cc1  2.85%
11. Nc1nc(-c2ccc(F)cc2)c(-c2ccc3ncccc3n2)s1  2.74%
12. Cc1cccc2c1NC(=O)/C2=N\Nc1ccc(S(N)(=O)=O)cc1  2.56%
13. N#Cc1c(NC(=O)CN2CCOCC2)sc2c1CCCC2  2.31%
14. CCN(CC)S(=O)(=O)c1ccc(OC)c(Nc2ncc(-c3ccccc3)o2)c1  2.12%
15. COc1ccc2c(-c3ccnc(Nc4cccc(OC(F)(F)F)c4)n3)cnn2n1  2.02%
16. CNC(=O)c1cccc(C#Cc2cncnc2Nc2ccc(OCc3cccc(F)c3)c(Cl)c2)c1  1.94%
17. FC(F)(F)c1cccc(-c2nn3ncccc3c2-c2ccnc(Nc3ccc4c(c3)OCCO4)n2)c1  1.81%
18. CN(C)CCOc1ccc(-c2nc(-c3ccncc3)c(-c3ccc4c(c3)CC/C4=N\O)[nH]2)cc1  1.74%
19. CCn1c(-c2nonc2N)nc2c(C#CC(C)(C)O)ncc(OC3CCNCC3)c21  1.48%
20. Clc1ccc(-c2nn3ncccc3c2-c2ccnc(Nc3ccccc3)n2)cc1  1.35%
21. CCCN(CCS(C)(=O)=O)Cc1ccc(-c2ccc3ncnc(Nc4ccc(OCc5cccc(F)c5)c(Cl)c4)c3c2)o1  1.17%
22. COc1ccc(-c2cc3c(N)ncnc3o2)cc1  1.13%
23. Nc1nc(-c2cccc(Cl)c2)c(-c2ccc3ncccc3n2)s1  1.1%
24. [O-][S+]1CCN(Cc2ccc(-c3ccc4ncnc(Nc5ccc(OCc6cccc(F)c6)c(Cl)c5)c4c3)o2)CC1  0.94%
25. c1ccc(COc2ccc(Nc3ncnc4ccc(-c5ccco5)cc34)cc2)cc1  0.82%
26. CN1CCC(n2cnc(-c3ccc(F)cc3)c2-c2ccnc(Nc3ccccc3)n2)CC1  0.71%
27. CC1=C(C(=O)Nc2cc(Cl)c3[nH]ncc3c2)C(c2ccc(C(F)(F)F)cc2)CC(=O)N1 (stereo unspecified)  0.68%
28. Cc1cccc(Nc2ncc(-c3ccccc3)o2)c1  0.68%
29. c1ccc(-c2nc3n(c2-c2ccc4c(c2)OCO4)CCC3)nc1  0.37%
30. CCCN1CCC(c2ccc(Nc3nc(Nc4cc(F)ccc4C(N)=O)c4cc[nH]c4n3)c(OC)c2)CC1  0.37%
31. CS(=O)(=O)CCNCc1ccc(-c2ccc3ncnc(Nc4ccc(OCc5ccccc5)c(C(F)(F)F)c4)c3c2)o1  -0.38%
32. Fc1ccc(-c2cc(-c3c[nH]nc3-c3ccccn3)ccn2)cc1  -0.57%
33. NC(=O)c1sc(-n2cnc3ccc(C(F)(F)F)cc32)cc1OCc1ccccc1Br  -0.7%
